# Only some compounds are listed: those with a hit (about 4.7% of all), similar ones and a draw of the others.
# D1 antag: antagonists of human D1 dopamine receptor | P21728 | HEK293 TREx D1 cells, calcium flux, dopamine EC80; hits give low values | activity change, negative = inhibition, % at 10 µM | actives 3.2% (n = 360,000) | AID 504652; in the data active = activity change below about -30%
# Target sequence (P21728 whole entry, looked up): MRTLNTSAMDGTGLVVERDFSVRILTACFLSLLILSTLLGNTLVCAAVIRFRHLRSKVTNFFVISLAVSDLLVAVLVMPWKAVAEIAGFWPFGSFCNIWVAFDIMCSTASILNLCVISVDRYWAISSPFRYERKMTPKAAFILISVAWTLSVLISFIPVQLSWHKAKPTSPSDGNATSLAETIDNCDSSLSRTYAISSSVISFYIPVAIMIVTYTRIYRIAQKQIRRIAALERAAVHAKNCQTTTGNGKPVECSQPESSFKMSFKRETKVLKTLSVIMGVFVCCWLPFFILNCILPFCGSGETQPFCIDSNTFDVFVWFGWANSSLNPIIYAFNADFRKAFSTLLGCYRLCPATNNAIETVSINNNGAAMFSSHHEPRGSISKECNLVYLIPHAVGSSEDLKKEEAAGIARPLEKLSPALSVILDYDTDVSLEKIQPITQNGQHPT
#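 Tetracycline-induced HEK293 Trex D1 cells, force-coupled to calcium, dye-loaded; compounds added and read 180 s, then EC80 dopamine added and calcium flux tracked kinetically another 180 s.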
# D1 agonist: agonists of human D1 dopamine receptor | P21728 | HEK293 T-REx D1 cells, calcium flux, agonist mode | activation, % at 2 µM | actives 1% (n = 360,000) | AID 504660
#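 Tetracycline-induced HEK293 TREx D1 cells, force-coupled to calcium signalling, were dye-loaded with a no-wash calcium kit. Compound was pin-added after a 10 s baseline. Fluorescence was read kinetically at 1 cycle/s for 180 s, with calcium rises flagged as agonism.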
# TRHR enhancer: allosteric enhancers of human TRH receptor; TRHR cells, fluo-8 calcium fluorescence, EC20 TRH enhancement; actives 0.66% (n = 360,000); enhancement, % at 2 µM; P34981; in the data active = enhancement above about 30%
#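 TRHR-expressing cells loaded with fluo-8 calcium dye were read kinetically (ex 480/em 530) during compound addition, then stimulated with an EC20 of TRH (10 nM final). Enhancement of the Gq-mediated intracellular calcium response was scored.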
# TRHR agonist: activates the human TRH receptor; TRHR cells, calcium flux fluo-8, FDSS agonist mode; AID 493084; activation, % at 2 µM; P34981; actives 0.18% (n = 360,000)
#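 In this calcium-flux screen, cells bearing human TRHR are dye-loaded with fluo-8, baselined for 10 cycles, then exposed to library compounds; positive kinetic calcium responses during the agonist phase mark hits, with TRH as control.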
# D1 potentiator: human D1 dopamine receptor positive modulation; HEK293 TREx D1 cells, calcium flux, dopamine EC20 potentiation; actives 0.036% (n = 360,000); potentiation, % at 10 µM; in the data active = potentiation above about 30%
# A number is an active result; 0 = inactive; - = not tested or not shown; ! = not active in a repeat. Rule as the data show it, unless noted: active = activation above about 30%; inactive = the rest.
SMILES,D1 antag,D1 agonist,TRHR enhancer,TRHR agonist,D1 potentiator
Cc1[nH]nc2nc3c(c(OC(=O)c4ccccc4)c12)c(=O)n(C)c(=O)n3C,-38.5,0,0,0,-
CCOc1ccc(OCC(=O)NCCS(=O)(=O)N2CCN(c3ccccc3F)CC2)cc1,0,0,0,0,0
CC1CC(C)(C)CC2(C1)NC(=O)N(CC(=O)Nc1c(F)cccc1F)C2=O (stereo not given),0,0,0,0,-
Cc1cccc(N(CC(=O)NCCSCc2ccco2)S(=O)(=O)c2ccccc2)c1,0,0,0,0,0
COc1ccccc1COC(=O)C(NC(=O)c1ccc(C)cc1)C(C)C (stereo not given),-32.0,0,0,0,0
COc1cccc(NC(=O)CN(c2ccc([N+](=O)[O-])cc2)S(=O)(=O)c2ccccc2)c1,0,0,0,0,0
COc1ccccc1OCC(=O)Nc1nc(-c2ccc(Br)cc2)ns1,0,0,0,0,0
CCC(O)CNc1nc(-n2nc(C)cc2C)nc2sc3c(c12)CCCC3 (stereo not given),0,0,0,0,0
Cc1ccc(C)c(OCC(=O)Nc2ccc3c(c2)OCO3)c1,0,0,0,0,0
Cc1cc(NC(=O)c2cc(-c3cccs3)on2)no1,-42,0,0,0,0
COc1cc(OC)cc(-c2nnc(SCC(=O)c3ccc([N+](=O)[O-])cc3)o2)c1,0,0,0,0,0
Cc1ccc(CNC(=O)C2CCN(C(=O)N3CC(C)Oc4ccc(Cl)cc43)CC2)cc1 (stereo not given),0,0,0,0,0
Fc1ccc(-c2cc(-c3nc(-c4ccc(Cl)cc4)no3)[nH]n2)cc1,0,0,0,0,0
Cc1[nH]c(=O)c(C#N)c(C)c1Cc1ccc(Cl)cc1Cl,-62,0,0,0,0
CC(=O)N1CCC(N(Cc2ccc(C)o2)C(=O)Nc2cccc(C(F)(F)F)c2)CC1,0,0,0,0,0
CCN(CC)CCNC(=O)c1ccc2c(=O)n(C3CCCC3)c(=S)[nH]c2c1,-40,30,0,0,0
CCCCCCn1c(/C=C/c2ccccc2)nc2ccccc21,-30.7,0,0,0,0
CCCN(CCC)c1nc(N)nc(-c2cc(Cl)ccc2OC)n1,-75,0,0,0,0
CCn1c(COc2cccc(C)c2)nc2ccccc21,-31.8!,0,0,0,0
CCOCCCNC(=O)C(c1ccccc1)N(Cc1cccs1)C(=O)c1ccc(NC(C)=O)cc1 (stereo not given),0,0,0,0,0
Cc1ccc(N2CCN(C(=O)Nc3cn(CC(C)C)c(=O)c4ccccc34)CC2)c(C)c1,0,0,0,0,0
O=C(CCNC(=O)Cn1ccc2ccccc2c1=O)NCCCN1CCOCC1,0,0,0,0,0
Cc1cc(-c2ccc(S(=O)(=O)Nc3ccc(Br)c(C)c3)s2)on1,0,0,0,0,0
O=C1CC(c2cccc(O)c2)c2c(nc(SCc3ccccc3F)[nH]c2=O)N1 (stereo not given),0,0,0,0,0
COc1ccc(C2NCCc3c2[nH]c2ccccc32)cc1COc1ccc(F)cc1 (stereo not given),0,77,0,0,0
SMILES,D1 antag,D1 agonist,TRHR enhancer,TRHR agonist,D1 potentiator
Cc1ccc(C(C)NC(=O)/C(C#N)=C\c2c(C)[nH]c3ccccc23)cc1 (stereo not given),0,48,0,0,0
Cc1ccc(S(=O)(=O)Nc2ccc(S(=O)(=O)Nc3nccs3)cc2)c([N+](=O)[O-])c1,0,0,58,0,0
O=C1CCCCN1CCCC(=O)N1CCCC(Nc2ccccc2)C1 (stereo not given),-50.8,0,0,0,0
Cc1cccc(N(CC(=O)NCCSCc2cccc(Cl)c2)S(=O)(=O)c2ccccc2)c1C,0,30.9,0,0,0
Cc1cccc(C)c1NC(=O)N1C2CCC1CC(O)(c1cccnc1)C2 (stereo not given),0,0,0,0,0
CCOC(=O)N1CCC(NS(=O)(=O)c2cc(Br)cnc2N)CC1,-30,0,0,0,0
O=C(COc1ccccc1C(=O)NCc1ccccc1)Nc1ccccc1,-35,0,0,0,0
Cc1nc2nc(SCC(=O)NCc3ccccc3Cl)nn2c(C)c1Cc1ccccc1,0,0,0,0,0
COc1cc(-c2c(NC(=O)c3ccco3)oc3ccccc3c2=O)cc(OC)c1OC,0,0,0,0,0
CCOC(=O)c1c(NC(=O)CSc2cn(CCNC(=O)c3ccc(OC)c(OC)c3)c3ccccc23)sc2c1CCC2,0,0,0,0,0
CCOc1cccc2sc(N(CCCN(C)C)C(=O)c3ccc(C(=O)c4ccccc4)cc3)nc12,-32.9,42.6,0,0,0
Cc1nn(C)c2c1c(-c1ccccc1)cc(=O)n2Cc1ccccc1Cl,0,0,0,0,0
CC(C)(C)C(=O)NC1CC2CCCC(C1)N2C(=O)Nc1ccccc1Cl (stereo not given),0,0,0,0,0
O=C(NCCO)c1nc2ccccc2s1,0,0,0,0,0
COc1cccc(C(=O)Nc2nc3c(s2)CN(C)CC3)c1,0,99,0,0,0
O=[N+]([O-])c1ccc([S+](=O)([O-])N2CCN([S+](=O)([O-])c3ccc4c(c3)OCCO4)CC2)c([N+](=O)[O-])c1,0,0,0,0,0
CCS(=O)(=O)c1nc(S(=O)(=O)c2ccc(C)cc2)c(N2CCC(C)CC2)s1,-36,0,0,0,0
O=C(COC(=O)C1CCN(c2ccc(C(F)(F)F)cn2)CC1)c1ccc(F)cc1,-34.7,43.2,0,0,0
O=[N+]([O-])c1ccc(OCCCCN2CCCCC2)cc1,0,0,0,0,0
COc1ccc(C2OCC3(CO2)SC(=O)NC3=O)cc1 (stereo not given),-38,0,0,0,0
O=C(CSc1cc(Cl)ccc1Cl)NCCCn1ccnc1,0,0,0,0,-
Cc1ccccc1NC(=O)N1C2CCC1CC(O)(c1cccnc1)C2 (stereo not given),-34,0,0,0,0
O=[N+]([O-])c1ccc(N/N=C/c2cccc(O)c2O)c(S(=O)(=O)N2CCOCC2)c1,-76,58,0,0,0
COCCn1nc2cc(C(=O)NCC34CC5CC(CC(C5)C3)C4)ccc2c1OC,-32,0,0,0,0
S=C(NCc1ccccc1Cl)Nc1ccccc1Cl,0,0,0,0,0
O=S(=O)(c1ccc(Cl)cc1)c1nc(-c2ccccc2Br)oc1N1CCOCC1,0,0,0,0,0
Cc1nc(SCC(=O)Nc2cc(C)on2)c2c(=O)n(C)c(=O)n(C)c2n1,-64,0,0,0,0
CCOc1ccc(N=C2NC(=O)S/C2=C\c2ccc(Cl)cc2)cc1,0,0,0,0,0
Cc1cc(NC(=O)CCc2nc3cccnc3n2Cc2cccs2)ccc1Br,0,0,0,0,0

# Screening results as filed in PubChem BioAssay.
